Results from the supplement of paper PMC8047044.

test system: Neuro-2a; assay: neurite formation score, plate-normalized to DMSO control mean 5.04 (score (0-8 scale)); higher = more or longer neurites; details: 0.1 µM
Description: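 Neuro-2a mouse neuroblastoma cells in PLL-coated 96-well plates were pre-treated for 1 h in DMEM(+) with each kinase inhibitor at 0.1 µM, then switched to serum-free DMEM(-) with inhibitor to induce neurite outgrowth and fixed about 2-3 h later. Three blinded observers scored neurite formation from 0 (no neurites) to 8 (long neurites on almost all cells).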

| Compound | neurite formation score |
| --- | --- |
| N#CC(C#N)=Cc1ccc(O)c(O)c1 | 5.38 |
| COc1cc([C@@H]2c3cc4c(cc3[C@H](O)[C@H]3COC(=O)[C@@H]23)OCO4)cc(OC)c1OC | 2.38 |
| COc1ccc(N(C(=O)Oc2c(C)cccc2C)c2ccnc(Nc3ccc(N4CCN(C)CC4)cc3)n2)c(OC)c1 | 5.08 |
| Cc1ccccc1-n1c(Cn2cnc3c(N)ncnc32)nc2cccc(C)c2c1=O | 4.75 |
| Cn1cc(C2=C(c3cn(C4CCN(Cc5ccccn5)CC4)c4ccccc34)C(=O)NC2=O)c2ccccc21 | 2.38 |
| COC[C@H]1OC(=O)c2coc3c2[C@@]1(C)C1=C(C3=O)[C@@H]2CCC(=O)[C@@]2(C)C[C@H]1OC(C)=O [Wortmannin] | 4.58 |
| CCN1CCN(C(=O)Cc2ccc(Nc3ncc(F)c(Nc4ccc(C(=O)Nc5ccccc5Cl)cc4)n3)cc2)CC1 [Aurora A Inhibitor I] | 4.92 |
| CC(C)(C)c1cc(C=C(C#N)C#N)cc(C(C)(C)C)c1O [Tyrphostin 9] | 4.92 |
| O=c1[nH]c2ccc(Cl)cc2c(N[C@@H]2CN3CCC2CC3)c1-c1nc2ccccc2[nH]1 | 4.92 |
| CC(C)(C)c1cc(C=C(C#N)C#N)cc(Br)c1O | 5.04 |
| O=c1[nH]c2ccccc2n1C1CCN(Cc2ccc(-c3[nH]c4cc5ncnc5cc4nc3-c3ccccc3)cc2)CC1 [AKT inhibitor VIII] | 3.38 |
| COc1ccc2c(c[n+](C)c3c4cc5c(cc4ccc23)OCO5)c1OC [Chelerythrine Chloride] | 4.04 |
